From PubChem
TRPV1 agonist: human TRPV1 agonism; Q8NER1; TRPV1-expressing cells, Fluo-8 calcium influx, agonist mode; activation, % at 8.33 µM; actives 0.19% (n = 320,000); in the data active = activation above about 80%; inconclusive = between about 30% and that limit; note: 0% is about no effect
Target sequence (Q8NER1 whole entry, looked up): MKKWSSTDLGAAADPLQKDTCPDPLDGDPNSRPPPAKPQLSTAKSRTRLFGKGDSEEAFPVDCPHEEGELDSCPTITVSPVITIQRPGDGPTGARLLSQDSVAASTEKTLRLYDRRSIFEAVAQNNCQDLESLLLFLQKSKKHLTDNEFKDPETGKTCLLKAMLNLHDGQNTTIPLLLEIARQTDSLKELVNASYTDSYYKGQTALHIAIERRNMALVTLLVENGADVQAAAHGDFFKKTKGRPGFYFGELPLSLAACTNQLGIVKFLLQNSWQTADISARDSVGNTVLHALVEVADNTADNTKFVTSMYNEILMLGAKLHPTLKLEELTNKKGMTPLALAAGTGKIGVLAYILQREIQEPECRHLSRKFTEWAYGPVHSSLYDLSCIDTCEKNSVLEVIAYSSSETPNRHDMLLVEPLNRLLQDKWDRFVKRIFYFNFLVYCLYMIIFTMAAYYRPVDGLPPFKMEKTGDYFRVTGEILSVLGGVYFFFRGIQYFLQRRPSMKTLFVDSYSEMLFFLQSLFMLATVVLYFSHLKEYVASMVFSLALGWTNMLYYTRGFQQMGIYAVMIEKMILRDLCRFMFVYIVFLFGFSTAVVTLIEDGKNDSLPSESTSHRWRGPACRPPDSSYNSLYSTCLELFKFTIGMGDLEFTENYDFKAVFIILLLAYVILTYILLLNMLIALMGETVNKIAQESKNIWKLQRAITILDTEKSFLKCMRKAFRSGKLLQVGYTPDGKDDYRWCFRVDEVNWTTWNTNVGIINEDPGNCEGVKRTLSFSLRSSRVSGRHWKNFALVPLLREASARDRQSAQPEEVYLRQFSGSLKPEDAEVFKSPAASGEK
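Cells expressing TRPV1 were dye-loaded with Fluo-8 and read kinetically: 10 s baseline, 3 min after compound (agonist portion), then 2 min after EC20 capsaicin (allosteric enhancer portion). Calcium-bound dye fluorescence at 480/520 nm.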
KCNH2 3.1 block: blocks the human KCNH2 3.1 channel isoform. U2OS KCNH2 3.1, thallium flux FluxOr; active compounds read low. activity change, % (tested at about 1.8 µM). actives 0.95% (n = 340,000);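 active = maximum activity change below -70%; inconclusive = maximum activity change from -70% to -50%; inactive = maximum activity change above -50%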;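 note: thallium influx rate constant from kinetic fluorescence after stimulation buffer; % is set by controls: 0 for no effect and ±100 for the full control effect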
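Channel expression came from 3.1 mutant virus (1.77 x 10^8 /mL) applied to suspended U2OS cells for 4 h. Flux was tracked with FluxOr dye plus Red40 quencher, and kinetic rate constants normalized to controls.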
TRPV1 PAM: potentiators of human vanilloid receptor 1 (TRPV1) | Q8NER1 | TRPV1-expressing cells, Fluo-8 calcium influx, capsaicin EC20 potentiation | potentiation, % at 8.33 µM | actives 0.02% (n = 320,000); in the data active = potentiation above about 80%; inconclusive = between about 30% and that limit; note: 0% is about no effect
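Cells expressing TRPV1 were dye-loaded with Fluo-8 and read kinetically: 10 s baseline, 3 min after compound (agonist portion), then 2 min after EC20 capsaicin (allosteric enhancer portion). Calcium-bound dye fluorescence at 480/520 nm.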
KCNH2 WT inh: inhibitors of human wildtype KCNH2 potassium channel; U2OS, BacMam KCNH2, thallium flux FluxOr; active compounds read low; activity change, % at 1.84 µM; actives 0.37% (n = 340,000);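 active = maximum activity change below -70%; inconclusive = maximum activity change between -70% and -50%; inactive = maximum activity change above -50%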; note: % is set by controls: 0 for no effect and ±100 for the full control effect
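U2OS cells were transduced with wild-type KCNH2 virus (2.03 x 10^8 / mL) for 4 h at room temperature, then cultured overnight at 37 C. Thallium flux was read with FluxOr dye. Rate constants were normalized to DMSO controls.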
Active calls of the source: *. The list is not random: actives were taken first. Their share in the collection is about 1.3%.

`Cc1cccc(C)c1OCCNC(=O)c1ccc2ccccc2n1` gave TRPV1 agonist inconclusive, KCNH2 3.1 block -89*, TRPV1 PAM 2 and KCNH2 WT inh -3.
`COc1ccc(S(=O)(=O)N2CCC(C(=O)Nc3cc(Cl)ccc3N3CCOCC3)CC2)cc1OC` gave TRPV1 agonist 1, KCNH2 3.1 block -23, TRPV1 PAM 8 and KCNH2 WT inh -4.
`CCOC(=O)[C@H]1[C@H]2COc3ccccc3[C@@H]2N2C(=O)c3ccc(Cl)cc3NC(=O)[C@@]12C` gave TRPV1 agonist inconclusive, KCNH2 3.1 block -7, TRPV1 PAM -9 and KCNH2 WT inh -3.
For C/C(=N\NC(N)=S)c1ccc(Cl)s1 the results were TRPV1 agonist -1, KCNH2 3.1 block -1, TRPV1 PAM 0 and KCNH2 WT inh 7.
`COCCn1c(SCC(=O)Nc2ccc(Cl)c(S(=O)(=O)N(C)C)c2)nc2ccccc21` gave TRPV1 agonist 5, KCNH2 3.1 block 4, TRPV1 PAM inconclusive and KCNH2 WT inh -118*.
O=C(NCCc1nc2ccccc2[nH]1)/C(=C/c1ccco1)NC(=O)c1ccccc1Br was read as TRPV1 agonist 8, KCNH2 3.1 block -23, TRPV1 PAM 3 and KCNH2 WT inh -6.
`Cc1cc(/C=C2\SC(=S)N(Cc3ccco3)C2=O)c(C)n1-c1ccccc1` gave TRPV1 agonist 3, KCNH2 3.1 block -23, TRPV1 PAM 1 and KCNH2 WT inh -81*.
Cc1nn(CC(=O)N2CCC(C(N)=O)CC2)c(=O)c2nn(-c3ccccc3)c(C)c12 was read as TRPV1 agonist 1, KCNH2 3.1 block -3, TRPV1 PAM 4 and KCNH2 WT inh 0.
`O=S(=O)(c1ccc(NCc2ccccc2)cc1)N1CCOCC1` gave TRPV1 agonist 6, KCNH2 3.1 block 13, TRPV1 PAM -5 and KCNH2 WT inh 8.
Cc1ccc(C2(c3ccccc3)NC(=O)N(CC(=O)N3CC(=O)Nc4ccccc43)C2=O)cc1C (stereo unspecified) was read as TRPV1 agonist -2, KCNH2 3.1 block -3, TRPV1 PAM -50 and KCNH2 WT inh -3.
Screening CCOc1ccc(C(=O)C(C)OC(=O)Cn2[nH]c(=O)c3ccccc3c2=O)cc1 (stereo unspecified) returned TRPV1 agonist -6, KCNH2 3.1 block -73*, TRPV1 PAM -3 and KCNH2 WT inh 5.
Screening Cc1ccn2c(Cc3ccccc3)c(-c3ccc(Br)cc3)nc2c1 returned KCNH2 3.1 block -74* and KCNH2 WT inh -18.
`C#CCN(C[C@H]1[C@H](OC(=O)NC2CC2)[C@H](OC(=O)NC2CC2)C[C@@H](C(=O)OC)[C@H]1C(=O)OC)S(=O)(=O)c1ccc(C)cc1` gave KCNH2 3.1 block 0 and KCNH2 WT inh 2.
`Cc1ccccc1N1CCN(Cc2c[nH]c3ccccc23)CC1` gave TRPV1 agonist 3, KCNH2 3.1 block -85*, TRPV1 PAM 12 and KCNH2 WT inh 21.
For O=C(NCCN1CCN(C(=O)c2ccc(Br)cc2)CC1)c1ccc(Br)cc1 the results were TRPV1 agonist 4, KCNH2 3.1 block -83*, TRPV1 PAM 3 and KCNH2 WT inh -4.
Screening O=C1NC(=O)C2(CCCc3ccc([N+](=O)[O-])cc32)N1 (stereo unspecified) returned KCNH2 3.1 block -4 and KCNH2 WT inh 4.
For CC1(C)Cc2c(cnn2-c2ccc(F)cc2)C(NC(=O)c2ccoc2)C1 (stereo unspecified) the results were TRPV1 agonist 28, KCNH2 3.1 block -81*, TRPV1 PAM -22 and KCNH2 WT inh inconclusive.
For O=C(NCC1CCCO1)c1ccc(Cl)c(S(=O)(=O)N2CCCCC2)c1 (stereo unspecified) the results were TRPV1 agonist 7, KCNH2 3.1 block 6, TRPV1 PAM 2 and KCNH2 WT inh -4.
`Cn1c(SCC(=O)O)nnc1-c1ccc(NC(=O)c2ccc(Cl)c(Cl)c2)cc1` gave TRPV1 agonist 18, KCNH2 3.1 block -16, TRPV1 PAM -15 and KCNH2 WT inh -127*.
`O=C(OCC(=O)N1CCOCC1)c1ccc(Br)cc1` gave TRPV1 agonist 1, KCNH2 3.1 block 10, TRPV1 PAM 8 and KCNH2 WT inh -130*.
`Cn1c(CC(=O)Nc2ccccc2Cl)nnc1SCC(=O)NC1CCCCC1` gave TRPV1 agonist 2, KCNH2 3.1 block -2, TRPV1 PAM 0 and KCNH2 WT inh 3.
Screening CC(C)(C)S(=O)N1Cc2cc(CO)ccc2[C@@H]1CCO (stereo partly specified) returned KCNH2 3.1 block -4 and KCNH2 WT inh -4.
For O=C(OCC1OC(n2cnc3c(N(C(=O)c4ccccc4)C(=O)c4ccccc4)ncnc32)C(O)C1F)c1ccccc1 (stereo unspecified) the results were TRPV1 agonist 0, KCNH2 3.1 block -86*, TRPV1 PAM 8 and KCNH2 WT inh -4.
O=C(Nc1ccc(Br)cc1)c1cc2ccccn2n1 was read as TRPV1 agonist 85*, KCNH2 3.1 block 4, TRPV1 PAM -26 and KCNH2 WT inh -3.
For Cc1ccc(NC(=O)C(=O)NCCN2CCN(Cc3ccc([N+](=O)[O-])cc3)CC2)cc1 the results were TRPV1 agonist 4, KCNH2 3.1 block -108*, TRPV1 PAM 6 and KCNH2 WT inh -82*.
COC(=O)CNC(=O)CNC(=O)Nc1ccccc1Cl was read as TRPV1 agonist 1, KCNH2 3.1 block -77*, TRPV1 PAM -2 and KCNH2 WT inh -12.
For CCC(=O)c1ccc(OCC(O)CN(CCc2ccccc2)Cc2ccccc2)cc1 (stereo unspecified) the results were TRPV1 agonist 11, KCNH2 3.1 block -70*, TRPV1 PAM 2 and KCNH2 WT inh -6.
For CC(C)CCN(N=O)[C@@H](Cc1ccccc1)CN(N=O)[C@@H](Cc1ccccc1)CN(C)N=O the results were TRPV1 agonist 10, KCNH2 3.1 block -113*, TRPV1 PAM -6 and KCNH2 WT inh -16.
O=C(NCc1ccccc1)C12CN(Cc3ccccc3)CC1C(c1ccc([N+](=O)[O-])cc1)=NO2 (stereo unspecified) was read as TRPV1 agonist 2, KCNH2 3.1 block -77*, TRPV1 PAM 5 and KCNH2 WT inh 7.
COC(=O)c1cc(S(=O)(=O)NCC2CCN(Cc3ccc(C)cc3)CC2)c[nH]1 was read as TRPV1 agonist 0, KCNH2 3.1 block -76*, TRPV1 PAM 3 and KCNH2 WT inh -26.
O=C(Nc1ccc(N2CCN(C(=O)c3ccccc3)CC2)c(Cl)c1)c1ccco1 was read as TRPV1 agonist 27, KCNH2 3.1 block -15, TRPV1 PAM -15 and KCNH2 WT inh 2.
Cn1c(=O)c2sccc2n(Cc2ccccc2)c1=O was read as TRPV1 agonist -3, KCNH2 3.1 block -73*, TRPV1 PAM 5 and KCNH2 WT inh -1.
`CN(C)S(=O)(=O)c1ccc(C(=O)Nc2ccc3nc(N4CCOCC4)sc3c2)cc1` gave KCNH2 3.1 block 23 and KCNH2 WT inh -12.
Screening O=C(C1CC(=O)N(c2ccc3c(c2)OCCO3)C1)N1CCN(Cc2ccccc2F)CC1 (stereo unspecified) returned TRPV1 agonist 1, KCNH2 3.1 block -4, TRPV1 PAM 17 and KCNH2 WT inh 2.
For Cc1nn2c(N3CCCC3)c3c(nc2c1-c1ccccc1)CCC3 the results were TRPV1 agonist 10, KCNH2 3.1 block 3, TRPV1 PAM 0 and KCNH2 WT inh 6.
For COc1ccc(C)cc1NC(=O)c1ccc(CN2CCN(c3ccccc3)CC2)cc1 the results were TRPV1 agonist -1, KCNH2 3.1 block -104*, TRPV1 PAM 10 and KCNH2 WT inh -30.
For COC(=O)C1=CN(c2ccc(OC)cc2)C=C(C(=O)OC)C1c1ccc([N+](=O)[O-])cc1 the results were TRPV1 agonist 4, KCNH2 3.1 block -73*, TRPV1 PAM 3 and KCNH2 WT inh 4.
